According to PubChem BioAssay (NCI):
This is part of a sample that, as a whole, favours compounds with a hit. Of some 79,000 tested, about 15% had one in any assay. Unmarked numbers belong to inactive results. Calls of active or inactive are those of the source. Cut-off read from the data, not from the text of the source: active = growth inhibition above about 70%; inactive = the rest.

Tests used:
[1] = NCI Yeast Anticancer Drug Screen. Data for the rad50 strain (AID 155);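 note: 0% = growth of vehicle-only cultures of the same strain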; details: S. cerevisiae rad50 strain growth inhibition, active compounds read high
Procedure, shortened: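 Vehicle-treated cultures provide the reference for the growth inhibition reported for compound-exposed, repair-deficient yeast.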

[2] = NCI Yeast Anticancer Drug Screen. Data for the mec2-1 strain (AID 157); details: S. cerevisiae mec2-1 strain, active compounds read high
Procedure, shortened: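 Strain: mec2-1 (DNA repair/cell cycle alteration). Compound exposure, then growth measured; inhibition expressed relative to vehicle.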

[3] = NCI Yeast Anticancer Drug Screen. Data for the sgs1 mgt1 strain (AID 161);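 note: 0% = growth of cultures given vehicle only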; details: S. cerevisiae sgs1 mgt1 strain, active compounds read high
Procedure, shortened: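 Read-out: growth inhibition vs vehicle controls. Cells: mutant yeast strain deficient in DNA damage repair.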

[4] = NCI Yeast Anticancer Drug Screen. Data for the cln2 rad14 strain (AID 165);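 note: 0% = growth equal to vehicle treated cultures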; details: S. cerevisiae cln2 rad14 strain, active compounds read high
Procedure, shortened: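 Compounds are applied to the cln2 rad14 yeast strain, and growth is then compared with that of vehicle-treated cultures to give inhibition.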

[5] = NCI Yeast Anticancer Drug Screen. Data for the bub3 strain (AID 167); details: S. cerevisiae bub3 mutant strain, active compounds read high
Procedure, shortened: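 Mutant yeast screening strain plus compound; vehicle-treated cultures serve as the 0% inhibition reference.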

[6] = NCI Yeast Anticancer Drug Screen. Data for the mlh1 rad18 strain (AID 175); details: S. cerevisiae mlh1 rad18 strain growth inhibition, active compounds read high
Procedure, shortened: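 Read-out is yeast growth inhibition, calculated against vehicle-only controls. The compound was applied to a strain engineered with DNA damage repair alterations.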

[7] = at 5.0 µM (retest, dose inferred, filed as 0.5)
[8] = at 50.0 µM (retest, dose inferred, filed as 5.0)

| Compound | growth inhibition [1, 7] | growth inhibition [1, 8] | growth inhibition ([1]; at 50.0 µM) | growth inhibition [2, 7] | growth inhibition [2, 8] | growth inhibition ([2]; at 50.0 µM) | growth inhibition [3, 7] | growth inhibition [3, 8] | growth inhibition ([3]; at 50.0 µM) | growth inhibition [4, 7] | growth inhibition [4, 8] | growth inhibition ([4]; at 50.0 µM) | growth inhibition [5, 7] | growth inhibition [5, 8] | growth inhibition ([5]; at 50.0 µM) | growth inhibition [6, 7] | growth inhibition [6, 8] | growth inhibition ([6]; at 50.0 µM) |
| --- | --- | --- | --- | --- | --- | --- | --- | --- | --- | --- | --- | --- | --- | --- | --- | --- | --- | --- |
| OCCCCCCCCCl | 0% | 10% | 35.5% | -6% | 6% | 21.6% | 1% | 9% | 45.1% | 8% | 5% | 35.9% | -3% | 0% | -24.9% | -1% | 9% | 14.1% |
| CC/C(C)=C1\CCC(CN2CCOCC2)C1=O (stereo not given) | 24% | 61% | 79% (active) | 20% | 77% (active) | 72% (active) | 24% | 70% (active) | 66.3% | 31% | 45% | 48.8% | 31% | 94% (active) | 62.9% | 14% | 90% (active) | 79.2% (active) |
| CN(C)c1ccc(/C=C/C(=O)c2ccc([N+](=O)[O-])cc2)cc1 | 38% | 48% | -21.7% | 45% | 42% | -16% | -9% | 24% | -16.7% | 24% | 41% | -4.5% | 21% | 23% | -13.4% | 34% | 45% | -47.2% |
| O=[N+]([O-])/C(C(Cl)=C(Cl)Cl)=C(/Sc1ccccc1)N1CCCCC1 | -3% | 97% (active) | 84.9% (active) | 3% | 95% (active) | 88.5% (active) | -17% | 93% (active) | 77.6% (active) | -7% | 95% (active) | 85.2% (active) | -19% | 96% (active) | 86.1% (active) | -3% | 96% (active) | 77.9% (active) |
| Cc1ccccc1N=Nc1ccccc1 | 21% | 98% (active) | 99.4% (active) | 17% | 99% (active) | 99.4% (active) | 22% | 99% (active) | 99.5% (active) | 12% | 98% (active) | 99.3% (active) | 48% | 98% (active) | 99.3% (active) | 39% | 98% (active) | 99.4% (active) |
| Cc1ccc(NCCN(C)C)c2c(=O)c3c(O)cccc3sc12 | 95% (active) | 99% (active) | 67.3% | 13% | 100% (active) | 54.3% | 30% | 98% (active) | 60.7% | 11% | 99% (active) | 58.7% | 9% | 99% (active) | 49.5% | 29% | 99% (active) | 55.8% |
| c1ccc(NN=C(c2ccccc2)c2ccccc2)cc1 | -2% | 76% (active) | 94.2% (active) | -17% | 55% | 94.3% (active) | 7% | 68% | 95.8% (active) | 1% | 63% | 91.8% (active) | 12% | 83% (active) | 93.8% (active) | 12% | 91% (active) | 95.2% (active) |
| CCCC/C=C(/CCCNCCc1ccccc1)[Si](C)(C)C | 88% (active) | 98% (active) | 90.4% (active) | 90% (active) | 99% (active) | 93% (active) | 98% (active) | 99% (active) | 93.4% (active) | 89% (active) | 99% (active) | 91.5% (active) | 98% (active) | 99% (active) | 91.5% (active) | 97% (active) | 99% (active) | 90.9% (active) |
| NC(=O)CCSC(=S)N1CCOCC1 | -2% | -16% | -8.55% | -5% | -2% | -16.6% | -3% | 4% | -8.35% | 4% | -2% | 29.1% | 39% | -5% | -1.85% | 1% | 2% | -17.4% |
| CCCCN(CCCC)CCC(O)c1cc2c(c3ccccc13)CCCC2 (stereo not given) | 1% | 99% (active) | 99.4% (active) | 5% | 100% (active) | 99.2% (active) | 10% | 100% (active) | 99.7% (active) | 0% | 98% (active) | 67.1% | 10% | 99% (active) | 97.8% (active) | 9% | 99% (active) | 99.5% (active) |
